The source made the active and inactive calls. Rule for the calls: active = hit-call score of the fitted dose curve at least 0.9, where 1 is the maximum; inactive = score below 0.9.
Test: APR_HepG2_MitoMass_1hr: Apredica 1-hour HepG2 Assay for Mitochondrial Mass (AID 2282674)
Conditions: high-content imaging, actives raise or lower the signal
Summary of the method: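 HepG2 cells dosed 1 hr with 0.39-200 uM compound (0.5% DMSO), duplicate wells. Mitochondria stained with 250 nM MitoTracker Red CMXRos for 30 min before formaldehyde fixation, imaged at 20x by ArrayScan; bidirectional fit versus DMSO.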

Row | SMILES | outcome
1 | CCSC(=O)N1CCCCCC1 | inactive
2 | COP(=O)(OC)O/C(C)=C/C(=O)N(C)C | inactive
3 | C=CCOC(=O)C(C)(C)OC(=O)c1cc(-n2c(=O)cc(C(F)(F)F)n(C)c2=O)ccc1Cl | inactive
4 | CN=C=S | inactive
5 | Nc1c(Cl)c(F)nc(OCC(=O)O)c1Cl | inactive
6 | Cc1cc(C)nc(Nc2ccccc2)n1 | inactive
7 | Clc1nc(Cl)nc(Nc2ccccc2Cl)n1 | inactive
8 | O=P(O)(O)CCCl | inactive
9 | CNC(=O)N(C)c1nnc(C(C)(C)C)s1 | inactive
10 | COCC(C)N(C(=O)CCl)c1c(C)csc1C (configuration not stated) | inactive
11 | CCOC(=O)C(C)OC(=O)c1cc(Oc2ccc(C(F)(F)F)cc2Cl)ccc1[N+](=O)[O-] (configuration not stated) | inactive
12 | COC(=O)c1c(C(F)F)nc(C(F)(F)F)c(C2=NCCS2)c1CC(C)C | inactive
13 | CC(C)Oc1cccc(NC(=O)c2ccccc2C(F)(F)F)c1 | inactive
14 | CN/C(=N\[N+](=O)[O-])NCc1cnc(Cl)s1 | inactive
15 | Cn1c(-c2ccccc2)cc(-c2ccccc2)[n+]1C | inactive
16 | CC(C)C1(C)N=C(c2ncccc2C(=O)O)NC1=O (configuration not stated) | inactive
17 | N#CN=C1SCCN1Cc1ccc(Cl)nc1 | inactive
18 | CCCCOCN(C(=O)CCl)c1c(CC)cccc1CC | inactive

Row | SMILES | outcome
19 | CC(C)Nc1nc(Cl)nc(NC(C)C)n1 | inactive
20 | COC(=O)NC(=S)Nc1ccccc1NC(=S)NC(=O)OC | inactive
21 | CCNP(=S)(OC)O/C(C)=C/C(=O)OC(C)C (configuration not stated) | inactive
22 | CS(=O)(=O)c1ccc(C(=O)C2C(=O)CCCC2=O)c([N+](=O)[O-])c1 | inactive
23 | COC(=O)NS(=O)(=O)c1ccc(N)cc1 | inactive
24 | CNC(=O)Oc1cccc2ccccc12 | inactive
25 | CCCCC(C#N)(Cn1cncn1)c1ccc(Cl)cc1 (configuration not stated) | inactive
26 | COC(=O)N(C(=O)N1CO[C@@]2(C(=O)OC)Cc3cc(Cl)ccc3C2=N1)c1ccc(OC(F)(F)F)cc1 | inactive
27 | CCNC(=O)NC(=O)C(C#N)=NOC | inactive
28 | Nc1c(Cl)c(Cl)nc(C(=O)O)c1Cl | inactive
29 | CCCCC(O)(Cn1cncn1)c1ccc(Cl)cc1Cl (configuration not stated) | inactive
30 | Cc1c(COC(=O)[C@@H]2[C@H](/C=C(\Cl)C(F)(F)F)C2(C)C)cccc1-c1ccccc1 | inactive
31 | CO/N=C(/C1=NOCCO1)c1ccccc1Oc1ncnc(Oc2ccccc2Cl)c1F | inactive
32 | O=C1C2CC=CCC2C(=O)N1SC(Cl)(Cl)Cl (configuration not stated) | inactive
33 | CC(C)=CC1C(C(=O)OCc2coc(Cc3ccccc3)c2)C1(C)C (configuration not stated) | inactive
34 | CCOc1cc(C(C)(C)C)ccc1C1COC(c2c(F)cccc2F)=N1 (configuration not stated) | inactive
35 | CC(C)N1C(=O)c2ccccc2NS1(=O)=O | inactive
36 | O=C(Nc1ccccc1-c1ccc(Cl)cc1)c1cccnc1Cl | inactive

Test: APR_HepG2_MitoMembPot_1hr: Apredica 1-hour HepG2 Assay for Mitochondrial Membrane Potential (AID 2282675)
Conditions: imaging, actives raise or lower the signal
Summary of the method: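 HepG2 cells dosed 1 hour with 0.39–200 uM compound in duplicate, 0.5% DMSO final. MitoTracker Red CMXRos (250 nM, 30 min) loaded before formaldehyde fixation; fluorescence quantified by high-content imaging, bidirectional fitting versus DMSO.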

Row | SMILES | outcome | AC50
37 | CCSC(=O)N1CCCCCC1 | inactive | 
38 | COP(=O)(OC)O/C(C)=C/C(=O)N(C)C | inactive | 
39 | C=CCOC(=O)C(C)(C)OC(=O)c1cc(-n2c(=O)cc(C(F)(F)F)n(C)c2=O)ccc1Cl | inactive | 
40 | CN=C=S | inactive | 
41 | Nc1c(Cl)c(F)nc(OCC(=O)O)c1Cl | inactive | 
42 | Cc1cc(C)nc(Nc2ccccc2)n1 | inactive | 
43 | Clc1nc(Cl)nc(Nc2ccccc2Cl)n1 | inactive | 
44 | O=P(O)(O)CCCl | inactive | 
45 | CNC(=O)N(C)c1nnc(C(C)(C)C)s1 | inactive | 
46 | COCC(C)N(C(=O)CCl)c1c(C)csc1C (configuration not stated) | inactive | 
47 | CCOC(=O)C(C)OC(=O)c1cc(Oc2ccc(C(F)(F)F)cc2Cl)ccc1[N+](=O)[O-] (configuration not stated) | inactive | 
48 | COC(=O)c1c(C(F)F)nc(C(F)(F)F)c(C2=NCCS2)c1CC(C)C | inactive | 
49 | CC(C)Oc1cccc(NC(=O)c2ccccc2C(F)(F)F)c1 | inactive | 
50 | CN/C(=N\[N+](=O)[O-])NCc1cnc(Cl)s1 | inactive | 
51 | Cn1c(-c2ccccc2)cc(-c2ccccc2)[n+]1C | inactive | 
52 | CC(C)C1(C)N=C(c2ncccc2C(=O)O)NC1=O (configuration not stated) | inactive | 
53 | N#CN=C1SCCN1Cc1ccc(Cl)nc1 | inactive | 
54 | CCCCOCN(C(=O)CCl)c1c(CC)cccc1CC | inactive | 

Row | SMILES | outcome | AC50
55 | CC(C)Nc1nc(Cl)nc(NC(C)C)n1 | inactive | 
56 | COC(=O)NC(=S)Nc1ccccc1NC(=S)NC(=O)OC | inactive | 
57 | CCNP(=S)(OC)O/C(C)=C/C(=O)OC(C)C (configuration not stated) | inactive | 
58 | CS(=O)(=O)c1ccc(C(=O)C2C(=O)CCCC2=O)c([N+](=O)[O-])c1 | inactive | 
59 | COC(=O)NS(=O)(=O)c1ccc(N)cc1 | inactive | 
60 | CNC(=O)Oc1cccc2ccccc12 | inactive | 
61 | CCCCC(C#N)(Cn1cncn1)c1ccc(Cl)cc1 (configuration not stated) | inactive | 
62 | COC(=O)N(C(=O)N1CO[C@@]2(C(=O)OC)Cc3cc(Cl)ccc3C2=N1)c1ccc(OC(F)(F)F)cc1 | inactive | 
63 | CCNC(=O)NC(=O)C(C#N)=NOC | inactive | 
64 | Nc1c(Cl)c(Cl)nc(C(=O)O)c1Cl | inactive | 
65 | CCCCC(O)(Cn1cncn1)c1ccc(Cl)cc1Cl (configuration not stated) | inactive | 
66 | Cc1c(COC(=O)[C@@H]2[C@H](/C=C(\Cl)C(F)(F)F)C2(C)C)cccc1-c1ccccc1 | inactive | 
67 | CO/N=C(/C1=NOCCO1)c1ccccc1Oc1ncnc(Oc2ccccc2Cl)c1F | inactive | 
68 | O=C1C2CC=CCC2C(=O)N1SC(Cl)(Cl)Cl (configuration not stated) | inactive | 
69 | CC(C)=CC1C(C(=O)OCc2coc(Cc3ccccc3)c2)C1(C)C (configuration not stated) |  | 98.4 µM (active)
70 | CCOc1cc(C(C)(C)C)ccc1C1COC(c2c(F)cccc2F)=N1 (configuration not stated) |  | 100 µM (active)
71 | CC(C)N1C(=O)c2ccccc2NS1(=O)=O | inactive | 
72 | O=C(Nc1ccccc1-c1ccc(Cl)cc1)c1cccnc1Cl | inactive | 
